Bioassay records from PubChem BioAssay.
Sm TGR block – S. mansoni TGR enzyme inhibition; Q962Y6; purified TGR, DTNB reduction, TNB absorbance 405 nm; Potency, µM (titrated, usually from 114 µM), hits mostly inhibitors; hit rate 3% among 360,000; note: nearly all actives have a fitted effect of over 60% in size
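TGR 20 nM + NADPH 100 uM (dispensed conc.), cpd preinc 15 min RT; start with NADPH (500 uM addition) then DTNB (15 mM addition). Kinetic TNB absorbance, 405 nm filter. Four-parameter Hill fit across titration.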
FMDV inh – antivirals against foot and mouth disease virus; AID 1159524; Potency, µM (doses to about 57.9 µM), most hits filed as inhibitors; FMDV antiviral cell-based qHTS; hit rate 1.2% among 410,000; calls by dose curve; tested in HEK293T cells; note: read-out not given here; nearly all actives have a fitted effect of over 45% in size
Vaccinia mCherry – inhibitors of vaccinia virus infection (mCherry reporter signal); Vaccinia virus mCherry reporter infection, fluorescence; Potency, µM (top dose mostly 36.5 µM), most hits filed as inhibitors; hit rate 0.63% among 310,000; AID 720579; calls by dose curve; tested in A549 cells; note: nearly all actives have a fitted effect of over 35% in size
HCMV inh – inhibitors of human cytomegalovirus; activity change, negative = inhibition, % at 57.5 µM; AID 1259415; hit rate 4.5% among 410,000; HFF cells, HCMV-luciferase reporter, 72 h; hits give low values; in the data active = activity change below about -60%; inconclusive = no clear call, values can overlap the other calls; inactive = above about -39%
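Human foreskin fibroblasts infected with luciferase-reporter HCMV at MOI 1 PFU/cell, compounds at two doses. Luciferase measured 72 h post infection; normalized to buffer-only basal and Salinomycin (10uM) controls.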
Vaccinia Venus – inhibitors of vaccinia virus (Venus reporter); Potency, µM (titrated, usually from 36.5 µM), hits mostly inhibitors; Vaccinia virus Venus reporter expression, fluorescence; AID 720580; hit rate 0.46% among 330,000; calls by dose curve; tested in A549 cells; note: nearly all actives have a fitted effect of over 30% in size
HCV inh – HCV inhibition | Huh7.5.1 HCVcc-Cre infection, luciferase reporter, 44 h | Potency, µM (titrated, usually from 41.8 µM), most hits filed as inhibitors | hit rate 3.4% among 340,000
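A cell-based infection assay in which seeded cells (1,000 per well) receive test compound after 4 h, are inoculated with HCVcc-Cre at approximately 0.5 moi, and are incubated 44 h before luminescence detection.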
Each line names hits and unclear results; the compound was inactive in the other large screens. The list is not random: actives were taken first. Their share in the collection is about 9.3%. Unless noted, calls come from the whole dose curve; as a rule, active = well fitted curve in the direction sought with a large enough effect; inconclusive = small, poorly fitted or top-dose-only effect, or another doubt; inactive = no such curve, though single readings can be large; an effect the other way counts as inactive or inconclusive.

O=C(c1ccc(S(=O)(=O)Cc2cc(F)ccc2F)c([N+](=O)[O-])c1)N1CCCCC1	Sm TGR block 8.9µM, FMDV inh inconclusive, HCMV inh inconclusive
Nc1nc(-c2cc3c(cc2Cl)OCCO3)cs1	HCV inh inconclusive
CCOc1cccc2sc(N(CCN(CC)CC)C(=O)c3ccc(S(=O)(=O)N4CCCC4)cc3)nc12	none
C=CCNc1nc(N)c([N+](=O)[O-])c(Nc2cccc(Cl)c2)n1	HCV inh 2.82µM
c1ccc2c(CN3CCOCC3)csc2c1	none
N#Cc1cccc(C(=O)Nc2ccc(S(=O)(=O)Nc3nccs3)cc2)c1	none (no result: Sm TGR block, Vaccinia mCherry, Vaccinia Venus)
Cc1ccc(CNC(=O)c2ccc(CSCc3ccc(Cl)cc3)o2)cc1	Sm TGR block 40µM (no result: HCV inh)
CCCN(CC(=O)Nc1ccc(F)c(F)c1F)C(=O)c1cc(S(=O)(=O)N(C)C)ccc1N1CCCC1	none (no result: Sm TGR block, Vaccinia mCherry, Vaccinia Venus)
COc1ccc(C(CNC(=O)c2cccc(S(=O)(=O)Nc3ccccc3OC)c2)N2CCCC2)cc1 (configuration not stated)	none
CC[N+](C)(CC)CCC/C(=N/O)C(O)(c1ccccc1)c1ccccc1	HCMV inh -65
Oc1ccc(/C=N/NC(=S)N2CCOCC2)cc1	none
Cc1ccc(OCC(=O)O/N=C(\N)c2ccncc2)c(C)c1	none
COc1cccc(/C=C/C(=O)OCC(=O)Nc2ccc3c(c2)OCO3)c1	HCMV inh -97.4 (no result: Sm TGR block, HCV inh)
COc1ccc(CCN2C(=O)NC(NC(=O)C(C)(C)C)(C(F)(F)F)C2=O)cc1OC (configuration not stated)	HCMV inh inconclusive
CC(C)CCn1c(Sc2nc3ccccc3s2)nc2c1c(=O)[nH]c(=O)n2C	FMDV inh 31.6µM (no result: Vaccinia mCherry, Vaccinia Venus)
CC(Sc1nncn1C)C(=O)Nc1ccc2ccccc2c1 (configuration not stated)	none
Cc1cccn2c(=O)c(C=O)c(Cl)nc12	Sm TGR block 6.31µM, FMDV inh 31.6µM, HCMV inh -88.1, HCV inh inconclusive
Cc1cc(NC(=O)CCCn2nc([N+](=O)[O-])c(Cl)c2C)no1	none (no result: Vaccinia mCherry, Vaccinia Venus)
CN1CCN(c2ccc(S(=O)(=O)N3CCCCC3)cc2NC(=O)/C=C/c2ccc(Cl)c([N+](=O)[O-])c2)CC1	FMDV inh inconclusive, HCMV inh -80, HCV inh inconclusive
Cn1c(CN2CCOCC2)nnc1SCc1cccc(F)c1	none (no result: Vaccinia mCherry, Vaccinia Venus)
O=C1C2ON(c3ccccc3)C(c3ccccn3)C2C(=O)N1c1ccc(Br)cc1 (configuration not stated)	none
Oc1c(Br)cccc1/C=N/c1ncn[nH]1	none
Cc1ccc(C(=O)Nc2ccc(S(=O)(=O)NCc3ccco3)cc2)cc1	Sm TGR block 50.1µM, HCV inh inconclusive (no result: Vaccinia mCherry, Vaccinia Venus)
CC(C)CCNC(=O)CN1C(=O)CN=C(c2ccccc2)c2ccccc21	none
CC(=O)c1cccc(-n2c(CCC(=O)O)ccc2-c2cccs2)c1	Sm TGR block 5.62µM (no result: FMDV inh)
Cn1c(=O)c2[nH]c(SCc3ccccn3)nc2n(C)c1=S	none (no result: FMDV inh, Vaccinia mCherry, Vaccinia Venus, HCV inh)
COc1ccc(C(=O)Nc2ccc(NC(=O)c3cccs3)cc2)cc1OC	none (no result: HCV inh)
COc1ccc2c(C)cc(SCC#N)nc2c1	HCV inh inconclusive (no result: Vaccinia mCherry, Vaccinia Venus)
CCc1ccccc1NC(=O)CN(C)Cc1c(O)ccc2ccccc12	Sm TGR block 0.71µM
O=C(/C=C/c1c(Cl)cccc1Cl)NCc1ccco1	HCMV inh inconclusive
CN1C(=O)/C(=C/c2cccc(Cl)c2)Sc2ccc(C(=O)N3CCOCC3)cc21	HCMV inh inconclusive, HCV inh 11µM (no result: Vaccinia mCherry, Vaccinia Venus)
CCOC(=O)C1(CCc2ccccc2)CCN(Cc2ccc(O)cc2)CC1	FMDV inh inconclusive, HCV inh inconclusive (no result: Vaccinia mCherry, Vaccinia Venus)
COc1ccc(Cc2nc3c4cnn(-c5cccc(F)c5)c4ncn3n2)cc1	none (no result: HCV inh)
S=c1nc(-c2ccccc2)n(Cc2cccnc2)c2c1CCCC2	Sm TGR block inconclusive (no result: HCMV inh)
COc1cc2c(=O)[nH]c3cc([N+](=O)[O-])ccc3c2cc1[N+](=O)[O-]	Vaccinia mCherry inconclusive, HCMV inh -94 (no result: Sm TGR block, HCV inh)
CNc1cncc(-c2ccc(CN3CCOCC3)cc2)n1	none (no result: Sm TGR block, HCV inh)
FC(F)Oc1ccccc1NC(=S)Nc1cccnc1	Sm TGR block 22µM (no result: Vaccinia mCherry, Vaccinia Venus)
O=C(COC(=O)c1cccc2c1C(=O)c1ccccc1C2=O)NC1CCCCC1	FMDV inh inconclusive, HCMV inh inconclusive, Vaccinia Venus inconclusive, HCV inh inconclusive
CCCCOc1ccc(C(=O)CCN2CCCCC2)cc1	Sm TGR block 0.32µM
CCCC/C(=N\O)c1c[nH]c2ccccc12	HCV inh inconclusive (no result: FMDV inh)
Cc1cccc(N2CCN(C(=O)CN3C(=O)COc4ccc(S(=O)(=O)N5CCCCCC5)cc43)CC2)c1C	HCMV inh -73 (no result: HCV inh)
COc1cccc(NC(=S)Nc2ccc(Br)cc2Cl)c1	Sm TGR block 22µM
COc1ccc(C(=O)CCN2CCCC(C)C2)cc1 (configuration not stated)	Sm TGR block 0.28µM
COc1ccccc1/C=C/C(=O)NC(=S)NCC1CCCO1 (configuration not stated)	HCMV inh -61.9
O=C(CSc1nnc(NC(=O)C2CCC2)s1)Nc1ccc(N2CCOCC2)cc1	HCMV inh -108 (no result: Vaccinia mCherry, Vaccinia Venus)
O=c1c([N+](=O)[O-])c(N2CCOCC2)c2ccccc2n1Cc1ccccc1	FMDV inh inconclusive, HCMV inh -67, HCV inh inconclusive
Cc1ccc(C)c(OCC(O)CN2C(C)CCCC2C)c1 (configuration not stated)	HCV inh 13µM
CC(C)c1ccc(NC2CCCN(C(=O)CCN3Cc4ccccc4C3=O)C2)cc1 (configuration not stated)	none (no result: Vaccinia mCherry, Vaccinia Venus)
Cc1ccccc1OCC(=O)Nc1nnc(COc2ccccc2)s1	HCMV inh -78.9 (no result: Sm TGR block)
Cc1ccccc1C(=O)N1Cc2ccccc2-n2nncc2C1	none (no result: Sm TGR block, HCV inh)
Cc1oc(-c2nc3ccccc3n2C)cc1C(=O)c1ccccc1	Sm TGR block 25µM
CC(=O)c1ccc(NC(=S)Nc2ccc(N3CCOCC3)cc2)cc1	Sm TGR block 45µM
CN(C)c1ccc(-n2c(CCC(=O)O)ccc2-c2ccccc2)cc1	Sm TGR block inconclusive (no result: HCV inh)
COc1ccc(NC(=O)COc2cccc3c2OC(C)(C)C3)cc1OC	FMDV inh 22.4µM, HCMV inh inconclusive, HCV inh 6.31µM (no result: Vaccinia mCherry, Vaccinia Venus)
CCOc1ccccc1C1C2C(=O)N(c3ccccc3)C(=O)C2ON1c1ccccc1 (configuration not stated)	none (no result: Vaccinia mCherry, Vaccinia Venus)
O=C(CSc1nc2[nH]c(=O)cc(O)c2s1)Nc1nncs1	none (no result: Sm TGR block)
CCOC(=O)C1=C(O)/C(=C\c2ccc(CNS(=O)(=O)c3ccc(Br)cc3)o2)N=C1C	Sm TGR block 40µM
O=C(Nc1ccc(-c2csc(Nc3ccc(Cl)cc3)n2)cc1)c1cccc(C(F)(F)F)c1	FMDV inh 20µM, Vaccinia mCherry inconclusive, HCMV inh inconclusive, Vaccinia Venus inconclusive, HCV inh 11µM
COc1cc(C(=O)Nc2ccc3nc(N4CCN(C)CC4)cc(C)c3c2)cc(OC)c1OC	HCV inh inconclusive (no result: Vaccinia mCherry, Vaccinia Venus)
Cc1ccc(NC(=O)COC(=O)C2CCN(c3ccc(C(F)(F)F)cn3)CC2)cc1	HCMV inh -73 (no result: Vaccinia mCherry, Vaccinia Venus)
Cc1ccc(/C=C/C(=O)NCc2ccccn2)o1	Sm TGR block 17.8µM
